# Source: PubChem BioAssay
# Values without a mark were called inactive. For part of these data: Measured potencies and affinities stand elsewhere. The source made the active and inactive calls. Unless noted, no rule for the calls is given here. Residues, ends and D or L forms follow the SMILES beside them. *: point of attachment. Octanoyl = CCCCCCCC(=O)*
# Assays:
# [1] = antimalarial activity against Dd2 strain (AID 2302;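 active = growth inhibition above 50% at the single 2 µM test dose, taken to imply half-maximal potency below 2 µM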;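 also: 0% = DMSO untreated growth and 100% = chloroquine plus artemisinin killed control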); conditions: P. falciparum Dd2 in RBCs, LDH growth readout, 72 h; at 2 µM; hits give high values
# [2] = HepG2 cytotoxicity, primary screen, cytotoxicity control for P. falciparum antimalarial project, cell-based, ATP luminescence (AID 2303;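 active = inhibition above 50%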;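 also: 0% = DMSO wells and 100% = digitonin-killed cells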); conditions: HepG2 viability, 24-48 h, at 10 µM, hits give high values
# [3] = target: L-lactate dehydrogenase (Plasmodium falciparum (isolate CDC / Honduras)) (UniProt Q27743); assay: PfLDH activity inhibition – cell lysate, 3D7 strain, counter-screen for P. falciparum growth inhibition project (AID 2304);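 also: 0% = vehicle and 100% = reference inhibitor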; conditions: P. falciparum 3D7 crude extract, LDH APAD/NBT absorbance; at 2 µM; hits give high values
# [4] = inhibition of 3D7 malaria parasite growth – strain 3D7 (AID 2306);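 also: 0% = DMSO wells and 100% = chloroquine plus artemisinin control wells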; conditions: P. falciparum 3D7 erythrocytic growth, LDH absorbance, 72 h; at 2 µM; hits give high values
# [5] = target: Calcium-dependent protein kinase 1 (Plasmodium falciparum (isolate 3D7)) (UniProt P62344); assay: PfCDPK1 kinase inhibitors, biochemical, TCAMS library (AID 1159585; cut-off not given, nearly all actives have IC50 up to about 0.98 µM;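 also: inhibitors leave more ATP so luminescence rises with inhibition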); conditions: recombinant PfCDPK1, Kinase-Glo ATP depletion luminescence
# [6] = target: Plasmodium falciparum protein kinase 6 (PK6, PF3D7_1337100) (UniProt Q8IDW1); assay: PfPK6 kinase inhibitors, biochemical, TCAMS library (AID 1159586); conditions: recombinant PfPK6, Kinase-Glo ATP depletion luminescence
# [7] = target: Protein kinase 7 (PK7), Plasmodium falciparum 3D7 (PF3D7_0213400) (UniProt Q7YTF7); assay: inhibition of Plasmodium PK7 catalytic activity – biochemical, TCAMS antimalarial set, Kinase-Glo luminescence (AID 1159587); conditions: recombinant PfPK7, Kinase-Glo ATP depletion luminescence
# [8] = target: Calcium-dependent protein kinase 4 (Plasmodium falciparum (isolate 3D7)) (UniProt Q8IBS5); assay: PfCDPK4 kinase inhibitors, biochemical, TCAMS library (AID 1159588; cut-off not given, nearly all actives have IC50 up to about 0.91 µM); conditions: recombinant PfCDPK4, Kinase-Glo ATP depletion luminescence
# Chain of Calcium-dependent protein kinase 4 (Plasmodium falciparum (isolate 3D7)) (Q8IBS5 whole entry, looked up): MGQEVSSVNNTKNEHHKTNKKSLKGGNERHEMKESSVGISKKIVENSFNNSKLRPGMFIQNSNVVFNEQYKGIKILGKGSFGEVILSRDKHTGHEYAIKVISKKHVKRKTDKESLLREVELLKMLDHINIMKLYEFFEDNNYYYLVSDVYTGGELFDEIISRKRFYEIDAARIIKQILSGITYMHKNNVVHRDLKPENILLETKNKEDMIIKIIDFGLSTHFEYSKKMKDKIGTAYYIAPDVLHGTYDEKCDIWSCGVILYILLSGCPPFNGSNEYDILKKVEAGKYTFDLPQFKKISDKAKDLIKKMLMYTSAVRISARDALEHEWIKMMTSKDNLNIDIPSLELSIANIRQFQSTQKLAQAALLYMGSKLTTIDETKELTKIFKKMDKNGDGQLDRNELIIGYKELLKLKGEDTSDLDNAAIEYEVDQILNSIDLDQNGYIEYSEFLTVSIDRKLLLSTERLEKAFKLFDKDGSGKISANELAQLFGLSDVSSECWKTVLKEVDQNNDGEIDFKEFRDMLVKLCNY
# Chain of Plasmodium falciparum protein kinase 6 (PK6, PF3D7_1337100) (Q8IDW1 1-305): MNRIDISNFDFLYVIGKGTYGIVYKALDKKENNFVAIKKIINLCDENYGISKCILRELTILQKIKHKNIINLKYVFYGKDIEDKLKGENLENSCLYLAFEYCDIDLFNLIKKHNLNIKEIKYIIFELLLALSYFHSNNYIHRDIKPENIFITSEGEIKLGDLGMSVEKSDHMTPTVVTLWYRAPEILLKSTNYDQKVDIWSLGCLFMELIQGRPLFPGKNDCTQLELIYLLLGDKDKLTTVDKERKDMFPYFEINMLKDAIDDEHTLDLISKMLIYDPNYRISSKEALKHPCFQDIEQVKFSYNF
# Chain of L-lactate dehydrogenase (Plasmodium falciparum (isolate CDC / Honduras)) (Q27743 whole entry, looked up): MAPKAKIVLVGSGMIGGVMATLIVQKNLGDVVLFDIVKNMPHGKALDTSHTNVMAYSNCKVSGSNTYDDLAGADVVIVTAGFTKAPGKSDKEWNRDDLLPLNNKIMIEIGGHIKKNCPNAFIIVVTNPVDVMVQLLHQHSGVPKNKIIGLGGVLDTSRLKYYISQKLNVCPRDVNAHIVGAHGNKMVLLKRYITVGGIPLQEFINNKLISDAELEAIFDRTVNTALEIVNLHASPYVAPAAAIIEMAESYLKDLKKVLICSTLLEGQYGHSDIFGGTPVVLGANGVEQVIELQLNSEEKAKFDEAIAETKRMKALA
# Chain of Calcium-dependent protein kinase 1 (Plasmodium falciparum (isolate 3D7)) (P62344 whole entry, looked up): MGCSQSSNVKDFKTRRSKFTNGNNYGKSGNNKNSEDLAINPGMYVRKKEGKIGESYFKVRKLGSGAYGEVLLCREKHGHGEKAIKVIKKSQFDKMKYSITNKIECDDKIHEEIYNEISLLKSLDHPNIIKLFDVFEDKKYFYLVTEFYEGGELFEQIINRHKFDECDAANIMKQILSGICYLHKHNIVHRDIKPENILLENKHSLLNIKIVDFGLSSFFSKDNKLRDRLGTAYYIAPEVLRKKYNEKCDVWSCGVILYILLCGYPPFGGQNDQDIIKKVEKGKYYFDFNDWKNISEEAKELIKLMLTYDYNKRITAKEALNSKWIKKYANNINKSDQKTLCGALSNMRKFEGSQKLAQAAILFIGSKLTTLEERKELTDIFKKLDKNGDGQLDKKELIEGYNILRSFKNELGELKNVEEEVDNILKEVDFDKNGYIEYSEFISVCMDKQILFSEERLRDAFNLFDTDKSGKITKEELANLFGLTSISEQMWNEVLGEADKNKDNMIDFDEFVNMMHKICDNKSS
# Chain of Protein kinase 7 (PK7), Plasmodium falciparum 3D7 (PF3D7_0213400) (Q7YTF7 1-343): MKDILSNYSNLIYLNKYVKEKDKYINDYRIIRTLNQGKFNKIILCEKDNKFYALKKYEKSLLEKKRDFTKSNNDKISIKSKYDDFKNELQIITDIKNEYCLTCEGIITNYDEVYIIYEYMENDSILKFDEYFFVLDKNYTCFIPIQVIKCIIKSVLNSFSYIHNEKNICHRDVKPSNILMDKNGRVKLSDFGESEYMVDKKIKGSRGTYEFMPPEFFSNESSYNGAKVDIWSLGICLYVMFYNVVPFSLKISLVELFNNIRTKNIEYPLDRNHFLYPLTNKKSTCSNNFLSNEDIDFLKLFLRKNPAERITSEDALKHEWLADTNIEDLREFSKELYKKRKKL
SMILES,growth inhibition [1],inhibition [2],inhibition [3] [%],growth inhibition [4],outcome [5],outcome [6],outcome [7],outcome [8]
Cc1nc(-c2nc(NCCc3c(C)noc3C)ncc2-c2ccsc2)sc1C,85% (active),12%,-2,87% (active),inactive,inactive,inactive,inactive
CCCCCCCC(=O)N[C@@H](Cc1ccccc1)C(=O)N[C@H](C(=O)O)C(C)C (Octanoyl-Phe-Val-OH),-7%,-8%,2,89% (active),inactive,inactive,inactive,inactive
CCCCCCCCCCNCC(O)c1ccc(O)c(C(=O)OC)c1 (configuration not stated),97% (active),3%,-7,97% (active),inactive,inactive,inactive,inactive
O=[N+]([O-])c1cccc(CNCC2CCC(CNCc3cccc([N+](=O)[O-])c3)CC2)c1 (configuration not stated),76% (active),39%,-1,100% (active),inactive,inactive,inactive,inactive
CNC(=O)C1Cc2c([nH]c3c(C)cccc23)C2(N1)C(=O)Nc1ccc(OC(F)(F)F)cc12 (configuration not stated),50% (active),-7%,-3,100% (active),inactive,inactive,inactive,inactive
CCc1c(CCNCCc2cccc(CCNCCc3ccc(OC)c(OC)c3CC)c2)ccc(OC)c1OC,67% (active),100% (active),-6,81% (active),inactive,inactive,inactive,inactive
O=C(Nc1ccc(S(=O)(=O)N2CCOCC2)cc1)c1cc(-c2cc(Cl)ccc2O)n[nH]1,59% (active),40%,-3,96% (active),inactive,inactive,inactive,inactive
Cc1cccc2[nH]c(-c3cccc(-c4cccc(CN5CCN(c6ccncc6)CC5)c4)c3)nc12,96% (active),47%,-5,102% (active),inactive,inactive,inactive,inactive
Cc1cc2c(cc1C(F)(F)F)N(C(=O)Nc1cc(C(=O)NCCN(C)C)cc(C(F)(F)F)c1)CC2,50% (active),19%,-7,100% (active),inactive,inactive,inactive,inactive
CCn1cc(C=C2Oc3c(ccc(O)c3CN3CCCCC3)C2=O)c2cc(OC)ccc21,99% (active),-9%,-1,99% (active),inactive,inactive,inactive,inactive
COc1ccc2nccc([C@@H](O)CN3CCC(NC(=O)Cc4ccc(Br)c5ccccc45)CC3)c2c1,40%,10%,-2,98% (active),inactive,inactive,inactive,inactive
Fc1ccc(-c2oc(C3CCN(CCc4ccc(-c5nc(=S)o[nH]5)cc4)CC3)nc2COCC(F)(F)F)cc1,95% (active),5%,3,97% (active),inactive,inactive,inactive,inactive
CCCc1cc(Cc2cnc(N)nc2N)cc(CCC)c1OCCCCC(=O)O,23%,18%,-2,95% (active),inactive,inactive,inactive,inactive
COc1cc(F)c2ncc(Cl)c(C(O)CN3CCC(NC(=O)c4ccc5c(c4)NC(=O)CS5)CC3)c2c1 (configuration not stated),68% (active),15%,1,98% (active),inactive,inactive,inactive,inactive
COc1ccc2nccc(N3CCN(CCNCc4ccc5c(n4)NC(=O)CO5)CC3)c2c1,5%,18%,5,92% (active),inactive,inactive,inactive,inactive
Cc1ccc2nc(/N=C(\N)NC(=O)NC3CCCCC3)nc(C)c2c1,94% (active),8%,0,99% (active),inactive,inactive,inactive,inactive
CC(C)C1=NCc2ccc([N+](=O)[O-])cc2C(=O)N1,-1%,6%,4,98% (active),inactive,inactive,inactive,inactive
CCc1cn2c3c(cc(C(=O)N[C@@H](Cc4cc(F)cc(F)c4)[C@H](O)CNC4CCCCC4)cc13)N(C)S(=O)(=O)CC2,99% (active),9%,-6,100% (active),inactive,inactive,inactive,inactive
Fc1cccc(COc2ccc(Nc3ncnc4sc(C#CCNC5CCC5)cc34)cc2Cl)c1,73% (active),15%,9,100% (active),inactive,inactive,inactive,inactive
COc1ccccc1N1CCN(C(C(=O)NCc2ccc(C)cc2)c2ccc(C)cc2)CC1 (configuration not stated),79% (active),12%,6,92% (active),inactive,inactive,inactive,inactive

SMILES,growth inhibition [1],inhibition [2],inhibition [3] [%],growth inhibition [4],outcome [5],outcome [6],outcome [7],outcome [8]
Cc1cccc2[nH]c(-c3ccc(-c4cccc(C(=O)NCCN5CCCC5)c4)s3)nc12,2%,22%,4,94% (active),inactive,inactive,inactive,inactive
CC(C)C[C@H](Nc1ccnc(NCC2CCCCC2)n1)C(=O)NCCc1ccccc1,66% (active),10%,0,88% (active),inactive,inactive,inactive,inactive
COc1ccc2ncc(F)c(CCN3C[C@H](CNCc4ccc5ccccc5c4)[C@H](O)C3)c2n1,78% (active),57% (active),-3,100% (active),inactive,inactive,inactive,inactive
N#Cc1ccc(-c2ccc(C(=O)Nc3ccc4c(c3)CCN(C3CCC3)CC4)nc2)cc1,63% (active),21%,0,99% (active),inactive,inactive,inactive,inactive
CC(C)NC(=O)c1cccc(-c2cccc(OCCN3CCSCC3c3ccccc3)c2)c1 (configuration not stated),45%,24%,2,89% (active),inactive,inactive,inactive,inactive
Cc1cc(Cl)ccc1NC(=O)NCCCCCN1CCC(c2c[nH]c3ccccc23)CC1,8%,59% (active),0,91% (active),inactive,inactive,inactive,inactive
CCOc1ccc2nc(C)cc(NN=Cc3ccc(Cl)cc3)c2c1,100% (active),0%,5,100% (active),inactive,inactive,inactive,inactive
CN(C)CCNC(=O)c1ccc2c(c1)n(C1CCN(S(=O)(=O)c3ccc(-c4ccccc4)cc3)CC1)c(=O)n2CC1CCCCC1,66% (active),47%,-2,100% (active),inactive,inactive,inactive,inactive
Cc1ccc(C(=O)NCC2CCN(c3ccc(C(F)(F)F)cc3NC(=O)c3ccco3)CC2)cn1,73% (active),9%,0,91% (active),inactive,inactive,inactive,inactive
O=S(=O)(c1cccc(Cl)c1F)N(CCC(O)(C(F)(F)F)C(F)(F)F)Cc1cccc(O)c1,86% (active),-5%,0,100% (active),inactive,inactive,inactive,inactive
CSc1ccc(CN2CCC(NC(=O)c3ccc(-c4cccc(Cl)c4)s3)CC2)cc1,19%,75% (active),-2,86% (active),inactive,inactive,inactive,inactive
CCCCCCc1cc2cc(-c3nc(-c4ccc(OC)cc4)cs3)c(=O)oc2cc1O,93% (active),45%,-6,97% (active),inactive,inactive,inactive,inactive
COc1ccc2nccc(N(C)CC3(O)CCN(CC(O)c4ccc5c(c4)NC(=O)CS5)CC3)c2n1 (configuration not stated),-4%,1%,-5,101% (active),inactive,inactive,inactive,inactive
CCCN1CCN(c2cc(S(=O)(=O)Nc3ccc(C(=O)NCc4cccc(C(F)(F)F)c4)cc3)ccc2OC)CC1,8%,27%,-3,92% (active),inactive,inactive,inactive,inactive
Cc1ccccc1-c1nc2c(CN3CCC(O)(c4ccccc4)CC3)c(O)ccc2[nH]1,61% (active),27%,4,92% (active),inactive,inactive,inactive,inactive
Cc1ccc2c(OCCN3CCC(Cc4cc5c(cc4F)OCC(=O)N5)CC3)cc(F)cc2n1,71% (active),27%,3,100% (active),inactive,inactive,inactive,inactive
COc1cc(CN2CCC(CO)(Cc3cccc(C(F)(F)F)c3)CC2)c(Cl)cc1O,64% (active),12%,6,99% (active),inactive,inactive,inactive,inactive
O=C(Nc1cccc(CN2CCCN(Cc3cccnc3)CC2)c1)c1ccc(Cl)c(Cl)c1,19%,16%,-2,84% (active),inactive,inactive,inactive,inactive
CCN(CC)CCN(Cc1ccc(-c2ccc(C(F)(F)F)cc2)cc1)C(=O)Cn1c(SCc2ccc(F)cc2)cc(=O)c2ccccc21,70% (active),50% (active),-5,101% (active),inactive,inactive,inactive,inactive
